Data as given in PubChem BioAssay AID1671190 (National Center for Advancing Translational Sciences (NCATS), 2021).
Hit rate of the full screen: of about 580,000 compounds, about 6,100 (1.1%) were called active. Roughly 15% stayed inconclusive and do not appear here. Calls follow the shape of the dose curve; as a rule, active = well fitted inhibition curve with a large enough effect; inconclusive = small, poorly fitted or top-dose-only effect, or another doubt; inactive = no such curve, though single readings can be large or run the other way. The list comes from a sample in which actives are over-represented; it also holds similar structures and randomly drawn compounds.

Target: Polyunsaturated fatty acid lipoxygenase ALOX12 (Homo sapiens) (UniProt P18054)
Experiment: Primary qHTS assay for inhibitors of human arachidonate 12S-lipoxygenase (ALOX12): Round 2
Settings: purified 12hLO, xylenol orange hydroperoxide absorbance; series mostly up to 108 µM; activity change, negative = inhibition: at the top concentration
Summary of the method: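 Purified human 12hLO (150 nM final) in 25 mM Hepes, 0.01% Triton X-100, pH 7.0 was preincubated 15 min at room temperature with compound. Then 40 uM arachidonic acid was added, 30 min. Hydroperoxide was read by Fe-XO absorbance ratio 573/405 nm.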
% is scaled to controls: 0 for no effect and ±100 for the full control effect; potency is read from the fitted curve at half-maximal effect.

Sequence of Polyunsaturated fatty acid lipoxygenase ALOX12 (Homo sapiens) (P18054 whole entry, looked up): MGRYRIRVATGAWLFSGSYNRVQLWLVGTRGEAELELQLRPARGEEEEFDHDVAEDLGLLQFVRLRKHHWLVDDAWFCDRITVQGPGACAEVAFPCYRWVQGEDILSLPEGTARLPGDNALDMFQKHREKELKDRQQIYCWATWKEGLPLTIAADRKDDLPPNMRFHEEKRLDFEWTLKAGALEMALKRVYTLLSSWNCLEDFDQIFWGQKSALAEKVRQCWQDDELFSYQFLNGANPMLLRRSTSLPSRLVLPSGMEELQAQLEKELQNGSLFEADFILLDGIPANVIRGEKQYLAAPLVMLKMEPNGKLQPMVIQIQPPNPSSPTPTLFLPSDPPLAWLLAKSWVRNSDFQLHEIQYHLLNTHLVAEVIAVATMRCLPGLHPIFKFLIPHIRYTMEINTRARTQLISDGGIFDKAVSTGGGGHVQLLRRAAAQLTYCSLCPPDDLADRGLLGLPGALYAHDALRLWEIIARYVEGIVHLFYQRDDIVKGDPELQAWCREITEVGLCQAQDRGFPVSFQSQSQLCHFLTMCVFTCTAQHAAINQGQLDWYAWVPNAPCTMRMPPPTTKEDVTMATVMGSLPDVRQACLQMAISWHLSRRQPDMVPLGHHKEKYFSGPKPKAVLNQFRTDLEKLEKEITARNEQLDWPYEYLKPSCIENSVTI

Activity change, negative = inhibition, inactive:
CC(C)(C)c1ccc(C(=O)NCC(c2ccco2)S(=O)(=O)c2ccc(F)cc2)cc1 (stereo not given) -22.1%
CCN(c1ccc(Cl)cc1)S(=O)(=O)c1nnc(NC(=O)c2ccco2)s1 -23.8%
Cc1cc(C)c(-c2csc(NC(=O)Cn3ncc4ccccc4c3=O)n2)c(C)c1 -28.9%
CCNC(=S)NC1CC(C)(C)NC(C)(C)C1 -3.31%
COc1cccc(-c2cc(NC(C)=O)c3ncc(-c4cccc(C(C)=O)c4)n3c2)c1 -5.38%
CC(Sc1cc(F)ccc1F)C(=O)Nc1ccnn1C(C)C (stereo not given) -13.5%
CCc1ccc(N(Cc2cccs2)C(=O)c2ccccc2C)cc1 5.57%
COC(=O)Nc1ccc(S(=O)(=O)Nc2cc(OC)nc(OC)n2)cc1 -27.3%
CCC1(C)Cc2c(sc3nnn(CC(=O)Nc4ccc(Cl)cc4)c(=O)c23)CO1 (stereo not given) 5.01%
CN(C)C(=O)c1nc2ccc(Cl)cn2c1CNCc1cccc(OC(F)(F)F)c1 -10%
COc1ccc2c(C)c(-c3cccc4ccccc34)c(=O)oc2c1 -4.87%
O=C(NC1CCS(=O)(=O)C1)c1cc2sccc2n1Cc1ccccc1 (stereo not given) 6.34%
Cc1ccc2nc(COc3cccc(NC(=O)c4cccc(Cl)c4)c3)cc(=O)n2c1 -35.3%
CCn1nc(C)cc1-c1nn2c(-c3cccc(Cl)c3Cl)nnc2s1 62.2%
O=C1CC(NCc2ccoc2)CN1CCc1cccc(Cl)c1 (stereo not given) 38.5%
COc1cc(/C=N/O)ccc1O -22.4%
Cc1ccc(C)c(Oc2coc3cc(OC(=O)C(C)C)ccc3c2=O)c1 -5.82%
O=C(COc1ccc(Cl)cc1Cl)NCCCNC(=O)c1cnccn1 0.217%
COc1ccc(-c2noc(CNC(=O)COc3cccc(C)c3C)n2)cc1OC 19.2%
CN(Cc1ccccc1N1CCCC1)C(=O)c1ccc(S(=O)(=O)N2CCOCC2)cc1 7.09%
CCCC(=O)C1C(=O)CC(c2ccc(OC)c(OC)c2)CC1=O (stereo not given) 46.2%
CCOC(=O)C(NC(=O)CC(C)C)(Nc1sc2c(c1C(N)=O)CCCC2)C(F)(F)F (stereo not given) 0.0335%
CCn1nc(C(=O)N(C)Cc2cnn(-c3ccccc3)c2)c2ccccc2c1=O 44.5%
CCC1CCCCN1C(=O)Cn1c(=O)n(CCCCCC(=O)NCc2ccccc2)c(=O)c2sccc21 (stereo not given) -3.5%
O=C(Cn1nc2c(cc1=O)CCCCC2)Nc1nc(-c2ccncc2)cs1 44%
CC(=O)c1sc(N2C(=O)c3oc4ccccc4c(=O)c3C2c2ccc(C)cc2)nc1C (stereo not given) 15.6%
Cc1noc(C)c1C(=O)N1CCCC2(Cc3ccccc3CN2C(=O)C2CCCC2)C1 (stereo not given) 2.72% [at 12.5 µM]
Cc1nc(N2CCN(CC(=O)N3CCCC3)CC2)c(C#N)c2c1COC(C)(C)C2 0.987%
COc1cc(/C=C/c2ccc(/C=C/c3cc(OC)c(OC)c(OC)c3)cc2)cc(OC)c1OC 6.7%
O=C(NCC1CCCCO1)C1(Oc2ccc(Cl)cc2)CCNCC1 (stereo not given) 33.9%
COc1ccc(-c2c(C)c3ccc(O)c(CN4CCCC4)c3oc2=O)cc1OC -10.4%
Cc1ccc(C2C=C(c3ccc(Cl)cc3)Nc3nc(NC(=O)CCC(=O)O)nn32)cc1 (stereo not given) 39.4%
O=[N+]([O-])c1ccccc1N/N=C1\CCc2ccccc21 0.0102%
COc1ccc(-c2nc(CSCC(=O)N(C)c3ccccc3)co2)cc1 -7.47%
CC(Sc1ccc(Cl)cc1)C(=O)NCCC(=O)N1CCCC1 (stereo not given) -3.96%
O=C(Nc1ccc2c(c1)OCCO2)C(=O)c1c[nH]c2cc(F)ccc12 -16.1%
Cc1oc(C)c2c(=O)cc(-c3ccc4c(c3)OCO4)cc(OC(=O)c3ccc(Cl)cc3)c12 6.01%
CCc1ccccc1NC(=O)Nc1c(NC2CCCC2)c2ccccc2oc1=O 3.81%
N#Cc1nc(-c2ccc(S(=O)(=O)N3CCOCC3)cc2)oc1NCCN1CCOCC1 1.66%
CCOC(=O)NC(CNC(=O)c1ccccc1OC)CC(C)C (stereo not given) -16%
CCCCCn1nc(C(=O)Nc2ccccc2OCC)c2ccccc2c1=O 37.9%
CCC(=O)Nc1ccc2nnc(-c3ccc(C(=O)Nc4ccc(OC)cc4)cc3)n2c1 1.26%
CSCC(NS(=O)(=O)c1ccc(C)cc1)C(=O)O (stereo not given) -24.3%
COc1ccc(COc2ccc(C(=O)O)cc2OC)cc1Br -3.21%
Cc1nn(Cc2cccc(F)c2)c(C)c1NS(=O)(=O)c1c(C)nn(C)c1C -45.1%
Cc1ccc(/C=N/Nc2ccccc2C(F)(F)F)cc1 37.1%
Cc1cccc(-c2nc3cnccn3c2NCCC(=O)N2CCCCCC2)c1 -13.1%
CC(CNC(=O)c1cc2ccccc2s1)N1CCCC1 (stereo not given) -16.1%
O=C(NC1CC1)c1ccccc1OCC1CCCN(Cc2ccncc2F)C1 (stereo not given) 57.2%
Cc1ccc(C(=O)Nc2ccc3c(N4CCCCC4)ncnc3c2)s1 0.475%
Cc1[nH]c2ccccc2c1CC(=O)NCc1ccc(CN2CCCC2)cc1 0.463%
C(=N\N=C(c1ccccc1)c1ccccc1)/c1cn[nH]c1-c1ccccc1 6.19%
Cc1ccc(CS(=O)Cc2ccc(Cl)cc2)cc1 (stereo not given) -10.9%
CCCCCCCCCC(=O)NN=C1CCCCCCCCCCC1 20.9%
CCCCN1C(SCC(=O)N2CCCC2)=NS(=O)(=O)c2ccccc21 4.21%
Cc1cccc(C(=O)Nc2cccc(-c3nn4c(C)nnc4s3)c2)c1 13.3%
COC(=O)C[C@H]1C=C[C@@H](NS(=O)(=O)c2ccc(C)cc2)[C@@H](CO)O1 5.66%
N#Cc1ccccc1Sc1ccccc1C(=O)OCC(=O)NC1CCCCC1 -7.61%
CCOc1ccc(NC(=O)C(=O)c2c[nH]c3ccccc23)cc1 -5.79%
CCN(C(=O)CCc1c[nH]c2ccccc12)c1ccc(F)cc1 -27.9%
O=C(Cc1cccc2ccccc12)NCCc1cccc2cccnc12 18.3%
S=C(NCCC1=CCCCC1)Nc1ccccc1 -11.4%
O=C(NNC1CC(=O)N(c2cccc(Cl)c2)C1=O)c1cccnc1 (stereo not given) 6.21%
Cc1ccc(C)c(NC(=S)NNC=O)c1 36.4%
O=C(c1cccc(Cl)c1)N1CCc2nc(C3CC3)nc(-c3ccc(Cl)cc3)c2C1 -20.8%
CCCCN(C)C(=O)CCNC(=O)Cn1cnc2sc3c(c2c1=O)CCCC3 1.19%
CCn1c(SCC(=O)Nc2ccccc2C(=O)NC2CC2)nnc1-c1ccoc1C -8.6%
C=CCN(C)C(=O)C[C@@H]1c2nc(NC(=O)c3ccc(C(C)(C)C)cc3)sc2C[C@@H]2[C@](C)(CO)[C@H](O)CC[C@]21C -2.6%
Cc1ccc2[nH]cc(C(C(=O)O)N3CCN(S(=O)(=O)c4ccccc4)CC3)c2c1 (stereo not given) -23.2%
Cc1cc(C)c(/C=N/NC(=O)c2ccccc2)c(C)c1 -20.9%
CNC(=O)CNC(=O)c1n[nH]c(=O)c2ccccc12 32.6%
CO/N=C(/C(=O)N[C@@H]1C(=O)N2C(C(=O)O)=C(Cn3nnc(C)n3)CS[C@H]12)c1csc(N)n1 -8.52% [at 22.9 µM]
CCN1CCN(C(=O)c2cc3cc(Cl)cc(Cl)c3oc2=O)CC1 -0.253%
O=C(NNC(=S)NC1CC2CCC1C2)c1ccc(Cl)cc1 (stereo not given) 0%
Cc1nnc(C(=O)Nc2ccc(C(=O)NCc3ccc4c(c3)OCO4)cc2)s1 22.2%
COc1ccc(/C=N/OCc2ccccc2C#N)c(OC)c1 10.2%
COc1ccc(OC)c(CNC(=O)c2cc3c(s2)-c2c(C)cccc2OC3)c1 -1.33%
CSc1nnnn1-c1ccc(C(=O)Nc2ccccc2F)cc1 0.435%
Cc1cc2ccccc2n1CC(=O)Nc1ccc(Oc2ccccc2)cc1 -0.868%
Cc1nc2c(c(C)c1CCC(=O)NCCN1CCCC1)c(=O)n(C)c(=O)n2C 39.2%
Cc1nn2c(c1-c1ccnn1C(C)C)N(C(=O)c1ccc(Oc3ccccc3)cc1)CCC2 51.4%
O=C(CSc1nnc(-c2ccc(Cl)cc2)o1)N1CCC(c2ccccc2)=N1 -7.14%
COc1ccccc1C(CNC(=O)CCc1nc(-c2ccsc2)no1)N1CCCC1 (stereo not given) 7.59%
CCN(CC1COc2ccccc2O1)S(=O)(=O)N1CCOCC1 (stereo not given) 8.61%
CCCNC(=O)CC1COCCN1C(=O)CCc1c(C)nc(=O)[nH]c1C (stereo not given) 4.55%

Potency, active:
CNCCC(F)(F)F 15.8 µM
COc1cc(/C=C/C2=CC(C)(C)NC(=S)N2)cc(OC)c1OC 44.7 µM
Cc1ccc(-c2c3c(=O)n(C)c(=O)n(C)c3c3n2C(C)(C)COC3c2ccc(C)cc2O)cc1 (stereo not given) 6.31 µM
CC(C)c1ccc(C2/C(=C(\O)c3ccc4c(c3)OCCO4)C(=O)C(=O)N2c2nccs2)cc1 (stereo not given) 0.794 µM
COc1cccc(NC(=O)C2C(c3ccccc3)C2(Cl)Cl)c1 (stereo not given) 35.5 µM
CCN1C(=O)[C@H]2[C@@H](c3ccccc3)N[C@]3(CCCN(Cc4ccc(C)cc4)C3=O)[C@H]2C1=O 4.47 µM
COc1ccc(NC(=O)[C@@H]2C[C@@H](c3ccc(F)cc3)N(CCOc3ccccc3)C2)cn1 31.6 µM
NC(=O)C1CCN(C(=O)c2ccc3c(=O)n(Cc4cccc(Br)c4)c(=S)[nH]c3c2)CC1 44.7 µM
CC/C(=C(/c1ccccc1)c1ccc(OCC[N+](C)(C)C)cc1)c1ccccc1 44.7 µM
Cc1cc2nc(-c3ccco3)c(Cc3cccc(F)c3)n2c(C)c1Br 11.2 µM
COc1ccc2nc(N3CCCC(O)C3)c(C#N)cc2c1 (stereo not given) 50.1 µM
O=C(NC(c1ccc(-c2ccccc2)cc1)c1cnccn1)C1CCN(CCOc2ccc(Cl)cc2Cl)CC1 (stereo not given) 44.7 µM
Cc1ccccc1N/N=C/c1ccc(N2CCOCC2)cc1 7.08 µM
CC(=O)N(c1ccc2oc(=O)sc2c1)S(=O)(=O)c1ccc(C)cc1 8.91 µM
Cc1[nH]n(C)c(=O)c1N=Nc1ccc(S(C)(=O)=O)cc1 6.31 µM
CCOC(=O)c1sc(NC(=O)CSc2nc(C)cc(C(F)(F)F)n2)c(C#N)c1C 20 µM
Cc1cc(NC(=O)CCN2CCN(Cc3ccccc3)CC2)ccc1Br 3.16 µM
Oc1cc2c(cc1O)CN(C(=S)NCCc1ccc(Cl)cc1)CCC2 17.8 µM
N#Cc1c(-c2cccs2)nc(SCC(=O)c2ccc(Br)cc2)[nH]c1=O 7.08 µM
CC(=O)C1=C(C)N(Cc2ccc(Cl)cc2)C(=S)NC1c1ccc(F)cc1 (stereo not given) 44.7 µM
